Each structure is given as a SMILES string. Inconclusive results are not listed. Values without a mark were called inactive. Calls of active or inactive are those of the source. The call rests on the fitted dose curve; in most records, active means well fitted inhibition curve with a large enough effect; inconclusive means small, poorly fitted or top-dose-only effect; inactive means flat fitted curve, though single readings scatter.

For one assay, the system named is ATS95. The experiment in a line: qHTS profiling for inhibitors of Plasmodium falciparum proliferation (AID 504749).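 Further: 0% = DMSO vehicle and full inhibition = artemisinin control; nearly all actives have a fitted effect of over 60% in size.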 The following applies: P. falciparum in erythrocytes, SYBR Green DNA, 72 h; series mostly up to 28.7 µM; activity, negative = inhibition: at the top concentration. Summed up: (§1)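 SYBR Green fluorescence (ex 485 nm, em 535 nm) reports parasite DNA after 72 h compound exposure of infected red cells at 0.3% parasitemia, 2.5% hematocrit; signal normalized to 0.29 uM artemisinin and vehicle wells.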
(In qHTS, concentration-response curves come from the screen itself.)
With `O=C1NCC2(CCN(CCc3ccccc3)CC2)O1`, the “activity, negative = inhibition” value is 3.75%.

Take `CC(=O)CCCCn1c(=O)c2c(ncn2C)n(C)c1=O`: the “activity, negative = inhibition” value was -1.61% [at 12.8 µM].

Take `CCOC(=O)O[C@]1(C(=O)OCCl)CC[C@@H]2[C@H]3CCC4=CC(=O)C=C[C@]4(C)[C@@H]3[C@@H](O)C[C@@]21C`: the “activity, negative = inhibition” value is -6.48%.

Consider `CC(=O)c1ccc(S(=O)(=O)NC(=O)NC2CCCCC2)cc1`, for which the “activity, negative = inhibition” value is -1.43%.

In the case of `O=c1[nH]cnc2c1ncn2[C@H]1CC[C@@H](CO)O1`, the “activity, negative = inhibition” value was 0.239%.

`NCCS`: the “activity, negative = inhibition” value is 4.24%.

Regarding `O=C(O)c1cc(-c2ccccc2)nc2ccccc12`, the “activity, negative = inhibition” value is 4%.

With `COc1ccccc1N1CCN(CCCNc2cc(=O)n(C)c(=O)n2C)CC1`, the compound was classed as inactive.

In the case of `C[C@@H](O)[C@H]1C(=O)N2C(C(=O)O)=C(S[C@@H]3CN[C@H](C(=O)N(C)C)C3)[C@H](C)[C@H]12`, the “activity, negative = inhibition” value was 3.08%.

As to `NC(N)=Nc1nc(CSCC/C(N)=N/S(N)(=O)=O)cs1`, the “activity, negative = inhibition” value is 8.9%.

With `O=C(O)Cc1cccc2ccccc12`, the “activity, negative = inhibition” value is 3.18%.

For `O=C1NC(=O)C(c2ccccc2)(c2ccccc2)N1`, the “activity, negative = inhibition” value was -5.98%.

In the case of `O=C1Nc2ccc(Cl)cc2C(C#CC2CC2)(C(F)(F)F)O1` (centres undefined), the “activity, negative = inhibition” value is -7.86%.

In the case of `CCN(CC)CCOC(=O)c1ccc(N)cc1`, the “activity, negative = inhibition” value was 4.98% [at 12.8 µM].

With `CCN1CCC[C@H]1CNC(=O)c1cc(S(N)(=O)=O)ccc1OC`, the “activity, negative = inhibition” value is -10.4%.

For `C[N+](C)(C)CCCCCC[N+](C)(C)C`, the “activity, negative = inhibition” value is 4.62%.

Consider `CCN(CC)CCNC(=O)c1ccc(N)cc1`, for which the “activity, negative = inhibition” value was 11.1%.

On to `O=C(NCCN1CCOCC1)c1ccc(Cl)cc1`, for which the “activity, negative = inhibition” value was 6.4%.

For `CC1(C)O[C@H]2C[C@@H]3[C@H]4CCC5=CC(=O)C=C[C@]5(C)[C@@]4(F)[C@@H](O)C[C@]3(C)[C@]2(C(=O)CO)O1`, the “activity, negative = inhibition” value is -25%.

Turning to `CCN(CC)C(=O)c1ccc(O)c(OC)c1`, the compound was classed as inactive.

Regarding `CCCNC(=O)NS(=O)(=O)c1ccc(Cl)cc1`, the “activity, negative = inhibition” value is 3.58%.

In the next assay the test system is C2A. The description is as above. The following applies: P. falciparum in erythrocytes, SYBR Green DNA, 72 h; series mostly up to 28.7 µM; activity, negative = inhibition: at the top concentration. The essentials:
as §1
Take `O=C1NCC2(CCN(CCc3ccccc3)CC2)O1`: the “activity, negative = inhibition” value was -2.03%.

As to `CC(=O)CCCCn1c(=O)c2c(ncn2C)n(C)c1=O`, the “activity, negative = inhibition” value is -0.379% [at 12.8 µM].

As for `CCOC(=O)O[C@]1(C(=O)OCCl)CC[C@@H]2[C@H]3CCC4=CC(=O)C=C[C@]4(C)[C@@H]3[C@@H](O)C[C@@]21C`, the “activity, negative = inhibition” value was -6.28%.

In the case of `CC(=O)c1ccc(S(=O)(=O)NC(=O)NC2CCCCC2)cc1`, the “activity, negative = inhibition” value is -13.7%.

On to `O=c1[nH]cnc2c1ncn2[C@H]1CC[C@@H](CO)O1`, for which the “activity, negative = inhibition” value is -7.97%.

As for `NCCS`, the “activity, negative = inhibition” value was 6.16%.

In the case of `O=C(O)c1cc(-c2ccccc2)nc2ccccc12`, the “activity, negative = inhibition” value was 2.8%.

`COc1ccccc1N1CCN(CCCNc2cc(=O)n(C)c(=O)n2C)CC1`: the call was inactive.

On to `C[C@@H](O)[C@H]1C(=O)N2C(C(=O)O)=C(S[C@@H]3CN[C@H](C(=O)N(C)C)C3)[C@H](C)[C@H]12`, for which the “activity, negative = inhibition” value is 2.41%.

Regarding `CN(C)CCC(c1ccccc1)c1ccccn1` (centres undefined), the “activity, negative = inhibition” value was 2.69%.

On to `NC(N)=Nc1nc(CSCC/C(N)=N/S(N)(=O)=O)cs1`, for which the “activity, negative = inhibition” value was 2.21%.

`O=C(O)Cc1cccc2ccccc12`: the “activity, negative = inhibition” value was 6.22%.

On to `O=C1NC(=O)C(c2ccccc2)(c2ccccc2)N1`, for which the “activity, negative = inhibition” value is -2.96%.

For the compound `O=C1Nc2ccc(Cl)cc2C(C#CC2CC2)(C(F)(F)F)O1` (centres undefined), the “activity, negative = inhibition” value was -10.9%.

Turning to `CCN(CC)CCOC(=O)c1ccc(N)cc1`, the “activity, negative = inhibition” value is 5.31% [at 12.8 µM].

`CCN1CCC[C@H]1CNC(=O)c1cc(S(N)(=O)=O)ccc1OC`: the “activity, negative = inhibition” value is 0.868%.

Regarding `Cc1cccc(C)c1OCC(C)N` (centres undefined), the “activity, negative = inhibition” value is -17.7%.

As to `C[N+](C)(C)CCCCCC[N+](C)(C)C`, the “activity, negative = inhibition” value was 2.79%.

As to `CCN(CC)CCNC(=O)c1ccc(N)cc1`, the “activity, negative = inhibition” value was 0.912%.

As to `O=C(NCCN1CCOCC1)c1ccc(Cl)cc1`, the “activity, negative = inhibition” value is -3.59%.

As to `CC1(C)O[C@H]2C[C@@H]3[C@H]4CCC5=CC(=O)C=C[C@]5(C)[C@@]4(F)[C@@H](O)C[C@]3(C)[C@]2(C(=O)CO)O1`, the “activity, negative = inhibition” value is -2.36%.

On to `CCN(CC)C(=O)c1ccc(O)c(OC)c1`, for which the result was inactive.

In the case of `CCCNC(=O)NS(=O)(=O)c1ccc(Cl)cc1`, the “activity, negative = inhibition” value was -4.33%.

The values are drawn from PubChem BioAssay (NCATS).
